Records with an inconclusive call do not appear. Active and inactive are the calls of the source. Unless noted, calls follow the shape of the dose curve; as a rule, active = well fitted curve in the direction sought with a large enough effect; inconclusive = small, poorly fitted or top-dose-only effect, or another doubt; inactive = no such curve, though single readings can be large; an effect the other way counts as inactive or inconclusive.
How the values were obtained:
[1] = target: Lysosomal acid glucosylceramidase (Homo sapiens) (UniProt P04062); experiment: Glucocerebrosidase-p2 (AID 348; in the data active = potency below about 10 µM; also: potency is read from the fitted curve at half-maximal effect); details: purified GBA, blue fluorogenic substrate, 40 min
Summary of the method: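 Normal human glucocerebrosidase (0.2 nM) with blue fluorogenic substrate (80 uM final) in citrate/phosphate pH 5.9 with 10mM sodium taurocholate, 0.01% tween-20; 40 min RT, NaOH/glycine stop; fluorescence Ex 365/Em 440; AC50 from a titration from 0.6 nM upwards.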

[2] = AP1 Signaling Pathway (AID 357; active = well fitted curve in either direction with a large enough effect, not every such curve was filed as active;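 also: ME-180 reporter cells stimulated with EGF at its EC50 level; % is scaled to controls: 0 for no effect and ±100 for the full control effect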); details: ME-180 AP-1-bla reporter, EGF-induced, beta-lactamase ratio, 5 h; at 7.69 µM (top of the series) unless noted
Summary of the method: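 Modulation of EGF-driven AP-1 transcription was assessed with a beta-lactamase reporter in ME-180 cells. Compound and EC50 EGF were co-incubated 5 hours at 37 °C before 2.5-hour CCF4 loading at room temperature and dual-emission reading.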

[3] = target: Cytochrome P450 1A2 (Homo sapiens) (UniProt P05177); experiment: p450-cyp1a2 (AID 410; calls by dose curve; also: potency is read from the fitted curve at half-maximal effect); details: recombinant CYP1A2, luciferin-ME demethylation, luminescence; series mostly up to 57 µM
Summary of the method: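 Luminescent demethylation readout: Luciferin-ME (100uM, equal to Km) turned over by 20nM CYP1A2 for 60 min at room temperature after NADPH regeneration addition, following 10 min compound preincubation. Normalization used 57 uM furafylline as full inhibition.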

[4] = NFAT Signaling Pathway (AID 444; active = well fitted curve in either direction with a large enough effect, not every such curve was filed as active;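 also: carbachol stimulus at about its EC50 of 1 µM final; % is scaled to controls: 0 for no effect and ±100 for the full control effect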); details: Jurkat NFAT-bla M1, carbachol, beta-lactamase ratio, 5 h; at 7.69 µM (top of the series) unless noted
Summary of the method: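 Read-out: CCF4 FRET ratio (460 nm/530 nm) after 1 h RT dye loading, used for %activity and AC50 from titration series. Cells: Jurkat NFAT-β-lactamase/M1 line, treated with compound plus 1 uM carbachol for 5 h, 37 °C.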

[5] = target: Glucocorticoid receptor (Homo sapiens) (UniProt P04150); experiment: GR-EFC Redistribution (AID 451; calls by dose curve; also: potency is read from the fitted curve at half-maximal effect); details: CHO-K1 GR-EFC translocation, beta-gal luminescence, 2 h
Summary of the method: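 Translocation of GR-ED fusion to nuclear EA restores b-gal, read by luminescence after 1 h room-temperature detection. Engineered CHO-K1 biosensor cells, 1,000/well, exposed 2 h at 37 C to titrations up to 46 uM final.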

[6] = target: Mitogen-activated protein kinase 10 (Mus musculus) (UniProt Q61831); experiment: JNK3 AlphaScreen Assay (AID 530; active = well fitted curve in either direction with a large enough effect, not every such curve was filed as active;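 also: kinase came from lysate of stimulated human HepG2 cells; signal reports phosphorylation of biotinylated GST-cJun 1-79 at Ser73 with 10 µM ATP; % is scaled to controls: 0 for no effect and ±100 for the full control effect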); details: JNK3 lysate, c-Jun phosphorylation; series mostly up to 57.1 µM
Summary of the method: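 qHTS titrations with 15 min compound pre-incubation before adding ATP (10 uM final). Read-out: AlphaScreen of Ser73-phosphorylated biotin-GST-cJun using HepG2 lysate JNK3 activated by IL-1β and TNFα.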

[7] = target: 3',5'-cyclic-AMP phosphodiesterase 4B (Homo sapiens) (UniProt Q07343); experiment: qHTS Assay for Inhibitors of PDE-IV (AID 607; active = well fitted activation curve with a large enough effect in the main read-out, with a control signal flat, not every such curve was filed as active; also: % of control where 0% means no effect); details: HEK293 ACTOne CNG channel cells, membrane potential fluorescence; series mostly up to 22.9 µM
Summary of the method: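 HEK293 ACTOne cells with CNG channel (1000/well), endogenous PDE4; membrane potential dye, compounds up to 22.9 uM final. Fluorescence Ex 535/Em 590; RO 20-1724 (100 uM final) as reference.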

[8] = qHTS Assay for Lipid Storage Modulators (AID 1519; calls by dose curve); details: Drosophila S3 cells, BODIPY lipid droplet/cell ratio, laser cytometry, cells loaded with oleic acid; for activity change, negative = inhibition: at 57.5 µM (top of the series)
Summary of the method: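 Cells seeded at 5,000 per well were treated with compounds over a concentration series and loaded with oleic acid (400 uM, as added). Lipid droplet fluorescence (488 nm excitation, 500-530 nm channel) was read by laser-scanning cytometry and normalized to 20 uM Triacsin C.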

[9] = target: Dual specificity protein kinase CLK4 (Homo sapiens) (UniProt Q9HAZ1); experiment: qHTS Assay for Inhibitors of CDC-like Kinase 4 (Kinase-Glo Assay) (AID 1770); details: recombinant Clk4, Kinase-Glo ATP depletion luminescence; series mostly up to 66.7 µM; also: % is scaled to controls: 0 for no effect and ±100 for the full control effect; nearly all actives have a fitted effect of over 65% in size
Summary of the method: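 25 nM Clk4 with 100 uM RS repeat peptide and 1 uM ATP (final) in Tris pH7.5, 10 mM MgCl2, 4.5 h at room temperature. Remaining ATP measured by Kinase-Glo luciferase luminescence.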

[10] = target: Dual specificity protein kinase CLK4 (Homo sapiens) (UniProt Q9HAZ1); experiment: qHTS Assay for Inhibitors of CDC-like Kinase 4 (ADP-Glo Assay) (AID 1771); details: recombinant CLK4, ADP-Glo luminescence; series mostly up to 80 µM; also: % is scaled to controls: 0 for no effect and ±100 for the full control effect; nearly all actives have a fitted effect of over 70% in size
Summary of the method: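 ADP production was read by ADP-Glo luminescence after residual ATP depletion, following 1 h room-temperature reaction of 25 nM Clk4, 1 uM ATP and 100 uM RS peptide with MgCl2, EGTA, DTT and Triton X-100.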

[11] = target: Dual specificity protein kinase CLK4 (Homo sapiens) (UniProt Q9HAZ1); experiment: qHTS Assay for Inhibitors of CDC-like Kinase 4 (ADP-FP Assay) (AID 1795); details: Transcreener ADP fluorescence polarization; series mostly up to 50 µM;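 also: recombinant human CLK4 phosphorylating RS repeat peptide at 1 µM ATP; % is scaled to controls: 0 for no effect and ±100 for the full control effect; nearly all actives have a fitted effect of over 60% in size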
Summary of the method: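 Recombinant Clk4 (6.25 nM) phosphorylated 100 uM RS repeat peptide with 1 uM ATP in 25 mM Tris pH 7.5, 10 mM MgCl2, 0.5 mM EGTA, 2.5 mM DTT, 0.01% Triton X-100 for 1 h. ADP was detected by Transcreener ADP2 competitive fluorescence polarization after 30 min at room temperature.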

[12] = target: Ubiquitin carboxyl-terminal hydrolase 1 (Homo sapiens) (UniProt O94782); experiment: Inhibitors of USP1/UAF1: Pilot qHTS (AID 504865); details: purified USP1/UAF1, Ub-rhodamine cleavage fluorescence; series mostly up to 54.9 µM;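 also: rhodamine fluorescence freed from ubiquitin-rhodamine substrate followed over time; top concentration of the series differs between compounds; % is scaled to controls: 0 for no effect and ±100 for the full control effect; nearly all actives have a fitted effect of over 35% in size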
Summary of the method: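 USP1/UAF1 complex at 1 nM preincubated 15 min at room temperature with compound, then Ub-Rho substrate added at 150 nM final. Fluorescence (480/540 nm) read kinetically in 50 mM HEPES pH 7.8, 0.5 mM EDTA, 1 mM TCEP, 0.1 mg/ml BSA, 0.01% Tween-20.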

[13] = Primary qHTS for small molecule stabilizers of the endoplasmic reticulum resident proteome: Secreted ER Calcium Modulated Protein (SERCaMP) assay (AID 1508630); details: SH-SY5Y GLuc-SERCaMP (Gaussia luciferase released on ER calcium loss) secretion, thapsigargin, luminescence; series mostly up to 38.4 µM; also: % is scaled to controls: 0 for no effect and ±100 for the full control effect
Summary of the method: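 The SH-SY5Y reporter protocol was run at 3 concentrations up to 38.3 uM (primary) or 11 concentrations (follow-up): 16 h compound, 100 nM thapsigargin for 4 h, then extracellular luciferase luminescence.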

[14] = Stat Signaling Pathway (AID 446; active = well fitted curve in either direction with a large enough effect, not every such curve was filed as active); details: ME-180 SIE beta-lactamase reporter, IL-6 stimulated, 5 h; at 7.69 µM (top of the series) unless noted
Summary of the method: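 Normalization used AC90 stimulation (300 pM IL-6) and AC90 inhibition (125 nM pan-JAK inhibitor at 40 pM IL-6). The underlying signal is SIE-driven beta-lactamase in ME-180 cells after 5 h IL-6 exposure with compound.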

[15] = target: Cytochrome P450 3A4 (Homo sapiens) (UniProt P08684); experiment: qHTS Assay for Activators of Cytochrome P450 3A4 (AID 885); details: recombinant CYP3A4, Luciferin-PPXE luminescence, 60 min; series mostly up to 57.1 µM; also: nearly all actives have a fitted effect of over 65% in size; also: potency is read from the fitted curve at half-maximal effect
Summary of the method: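 Human CYP3A4 dealkylates Luciferin-PPXE to luciferin, which luciferase detection converts to light. Substrate was at its KM (25uM), buffer 200mM KPO4, reaction 60 min at RT.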

[16] = target: Cytochrome P450 3A4 (Homo sapiens) (UniProt P08684); experiment: qHTS Assay for Inhibitors and Substrates of Cytochrome P450 3A4 (AID 884); details: recombinant CYP3A4, Luciferin-PPXE luminescence; series mostly up to 57.1 µM; also: nearly all actives have a fitted effect of over 50% in size; also: potency is read from the fitted curve at half-maximal effect
Summary of the method: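 Luminescent readout of luciferin produced by CYP3A4 (20 nM) dealkylation of Luciferin-PPXE, 25 uM (its KM). NADPH-driven reaction ran 60 min at RT after 10 min compound preincubation; data scaled to 57 uM ketoconazole as 100% inhibition.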

[17] = target: Glucocorticoid receptor (Homo sapiens) (UniProt P04150); experiment: GR-GFP Redistribution (AID 450;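 active = compounds whose dose series gives a full or clear partial fitted curve of increased nuclear translocation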; also: potency is read from the fitted curve at half-maximal effect); details: U2OS GR-GFP nuclear translocation, laser cytometry, 2 h
[18] = qHTS Assay for Identification of Small Molecule Agonists for Hypoxia Response Element Signaling Pathway (AID 914; active = well fitted activation curve with a large enough effect in the signal ratio, with a control signal flat, not every such curve was filed as active; the % refers to the signal ratio; also: % of control where 0% means no effect); details: ME-180 (cervical carcinoma) HRE-bla reporter, beta-lactamase ratio, CoCl2, 17 h; activation: stronger effect = higher value
Summary of the method: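 A beta-lactamase reporter under hypoxia response element control in ME-180 cells served as the system. Compound titrations plus EC50 CoCl2 ran 17 h at 37 degrees Celsius; AC50 values were fitted from %Activity.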

[19] = measured here: cell count channel max response
[20] = measured here: lipid channel max response

Chain of Cytochrome P450 1A2 (Homo sapiens) (P05177 whole entry, looked up): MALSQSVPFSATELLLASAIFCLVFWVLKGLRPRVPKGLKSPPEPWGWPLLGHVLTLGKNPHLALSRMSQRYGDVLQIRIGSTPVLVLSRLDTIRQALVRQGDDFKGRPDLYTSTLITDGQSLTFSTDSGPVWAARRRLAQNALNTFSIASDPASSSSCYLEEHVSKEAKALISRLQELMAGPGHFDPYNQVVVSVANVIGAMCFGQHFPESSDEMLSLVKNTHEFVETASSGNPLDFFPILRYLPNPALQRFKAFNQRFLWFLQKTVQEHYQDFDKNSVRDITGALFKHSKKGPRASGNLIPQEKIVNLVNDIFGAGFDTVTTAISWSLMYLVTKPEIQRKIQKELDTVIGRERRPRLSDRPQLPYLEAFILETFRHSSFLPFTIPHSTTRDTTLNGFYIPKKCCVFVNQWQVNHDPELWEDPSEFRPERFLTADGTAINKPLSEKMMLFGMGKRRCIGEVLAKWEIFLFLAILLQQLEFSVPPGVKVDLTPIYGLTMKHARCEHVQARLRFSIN
Chain of Lysosomal acid glucosylceramidase (Homo sapiens) (P04062 whole entry, looked up): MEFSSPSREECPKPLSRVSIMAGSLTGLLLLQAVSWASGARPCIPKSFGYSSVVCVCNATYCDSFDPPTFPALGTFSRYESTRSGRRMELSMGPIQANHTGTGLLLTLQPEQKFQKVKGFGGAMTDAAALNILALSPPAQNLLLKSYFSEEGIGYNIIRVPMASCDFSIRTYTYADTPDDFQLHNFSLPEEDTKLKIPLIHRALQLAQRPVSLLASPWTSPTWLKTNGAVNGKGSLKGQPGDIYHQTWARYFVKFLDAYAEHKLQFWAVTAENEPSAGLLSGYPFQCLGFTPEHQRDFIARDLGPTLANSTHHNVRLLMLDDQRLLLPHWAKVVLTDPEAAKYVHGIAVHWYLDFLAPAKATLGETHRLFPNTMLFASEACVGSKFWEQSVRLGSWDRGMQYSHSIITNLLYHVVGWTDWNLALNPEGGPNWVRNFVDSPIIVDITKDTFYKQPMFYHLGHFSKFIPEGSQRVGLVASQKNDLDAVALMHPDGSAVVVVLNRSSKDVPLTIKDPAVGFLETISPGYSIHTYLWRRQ
Chain of Cytochrome P450 3A4 (Homo sapiens) (P08684 whole entry, looked up): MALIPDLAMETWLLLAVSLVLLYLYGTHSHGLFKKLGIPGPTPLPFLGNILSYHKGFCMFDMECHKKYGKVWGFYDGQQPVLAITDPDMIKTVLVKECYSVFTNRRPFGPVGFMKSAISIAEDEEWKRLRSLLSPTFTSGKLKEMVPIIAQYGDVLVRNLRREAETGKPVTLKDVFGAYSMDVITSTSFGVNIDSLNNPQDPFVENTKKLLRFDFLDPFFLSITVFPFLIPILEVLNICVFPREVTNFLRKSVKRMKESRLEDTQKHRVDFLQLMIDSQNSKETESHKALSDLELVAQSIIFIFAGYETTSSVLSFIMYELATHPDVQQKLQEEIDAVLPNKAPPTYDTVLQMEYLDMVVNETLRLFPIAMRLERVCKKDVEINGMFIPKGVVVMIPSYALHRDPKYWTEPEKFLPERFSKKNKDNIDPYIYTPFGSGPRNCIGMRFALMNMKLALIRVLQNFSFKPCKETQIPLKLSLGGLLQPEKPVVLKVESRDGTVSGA
Chain of Glucocorticoid receptor (Homo sapiens) (P04150 whole entry, looked up, the tested form may be a part): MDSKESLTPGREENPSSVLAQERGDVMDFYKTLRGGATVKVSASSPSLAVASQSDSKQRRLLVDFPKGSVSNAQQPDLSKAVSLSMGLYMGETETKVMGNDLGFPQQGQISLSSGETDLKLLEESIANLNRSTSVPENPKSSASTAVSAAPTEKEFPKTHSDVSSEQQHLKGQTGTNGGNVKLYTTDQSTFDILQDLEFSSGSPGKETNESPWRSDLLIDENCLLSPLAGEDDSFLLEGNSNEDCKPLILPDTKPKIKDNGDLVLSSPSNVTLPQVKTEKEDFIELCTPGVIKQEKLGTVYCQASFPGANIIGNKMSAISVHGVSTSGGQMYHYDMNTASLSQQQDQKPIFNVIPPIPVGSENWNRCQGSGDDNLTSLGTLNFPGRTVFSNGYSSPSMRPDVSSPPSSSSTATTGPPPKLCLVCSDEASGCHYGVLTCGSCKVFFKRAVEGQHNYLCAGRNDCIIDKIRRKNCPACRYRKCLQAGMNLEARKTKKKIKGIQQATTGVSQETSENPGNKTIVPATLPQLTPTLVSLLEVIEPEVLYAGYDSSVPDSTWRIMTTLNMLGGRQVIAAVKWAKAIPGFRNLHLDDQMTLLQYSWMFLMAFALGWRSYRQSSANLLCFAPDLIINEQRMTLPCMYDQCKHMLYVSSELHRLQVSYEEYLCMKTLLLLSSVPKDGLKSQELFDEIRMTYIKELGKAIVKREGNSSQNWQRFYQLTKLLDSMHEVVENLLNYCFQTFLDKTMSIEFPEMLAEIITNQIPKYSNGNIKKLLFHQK
Chain of Ubiquitin carboxyl-terminal hydrolase 1 (Homo sapiens) (O94782 whole entry, looked up): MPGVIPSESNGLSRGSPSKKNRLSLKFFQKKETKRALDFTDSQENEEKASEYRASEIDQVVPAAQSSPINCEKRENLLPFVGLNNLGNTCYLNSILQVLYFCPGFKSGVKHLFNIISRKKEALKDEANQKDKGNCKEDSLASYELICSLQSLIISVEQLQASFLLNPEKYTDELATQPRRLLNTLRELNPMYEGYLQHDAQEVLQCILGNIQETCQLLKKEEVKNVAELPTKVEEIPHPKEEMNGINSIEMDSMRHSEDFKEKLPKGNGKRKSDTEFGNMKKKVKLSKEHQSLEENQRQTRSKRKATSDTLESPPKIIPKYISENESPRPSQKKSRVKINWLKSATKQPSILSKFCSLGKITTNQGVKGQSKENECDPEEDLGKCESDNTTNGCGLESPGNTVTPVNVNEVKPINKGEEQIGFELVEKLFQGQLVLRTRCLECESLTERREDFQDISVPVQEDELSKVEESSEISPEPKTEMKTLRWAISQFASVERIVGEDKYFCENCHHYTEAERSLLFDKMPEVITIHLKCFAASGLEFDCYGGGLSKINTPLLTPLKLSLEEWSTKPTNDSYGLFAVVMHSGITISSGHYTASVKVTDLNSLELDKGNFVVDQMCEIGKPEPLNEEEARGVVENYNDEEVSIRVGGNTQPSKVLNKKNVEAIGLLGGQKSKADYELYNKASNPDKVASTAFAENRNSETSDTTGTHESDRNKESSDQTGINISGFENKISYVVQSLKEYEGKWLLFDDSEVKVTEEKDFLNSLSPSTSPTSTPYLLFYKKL
Chain of Dual specificity protein kinase CLK4 (Homo sapiens) (Q9HAZ1 whole entry, looked up): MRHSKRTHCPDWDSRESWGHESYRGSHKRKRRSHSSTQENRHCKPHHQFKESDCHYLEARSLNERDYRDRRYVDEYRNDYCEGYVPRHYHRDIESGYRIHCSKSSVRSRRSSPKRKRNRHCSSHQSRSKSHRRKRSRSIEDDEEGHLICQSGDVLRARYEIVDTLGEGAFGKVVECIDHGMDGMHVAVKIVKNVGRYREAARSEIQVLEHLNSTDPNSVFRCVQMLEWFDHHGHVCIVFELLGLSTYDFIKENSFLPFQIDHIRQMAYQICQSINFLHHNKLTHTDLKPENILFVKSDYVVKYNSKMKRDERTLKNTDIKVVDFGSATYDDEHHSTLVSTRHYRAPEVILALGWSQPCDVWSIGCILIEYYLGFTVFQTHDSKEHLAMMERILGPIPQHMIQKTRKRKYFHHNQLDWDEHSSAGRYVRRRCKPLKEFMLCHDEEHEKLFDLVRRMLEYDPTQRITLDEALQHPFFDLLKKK
Chain of 3',5'-cyclic-AMP phosphodiesterase 4B (Homo sapiens) (Q07343 whole entry, looked up): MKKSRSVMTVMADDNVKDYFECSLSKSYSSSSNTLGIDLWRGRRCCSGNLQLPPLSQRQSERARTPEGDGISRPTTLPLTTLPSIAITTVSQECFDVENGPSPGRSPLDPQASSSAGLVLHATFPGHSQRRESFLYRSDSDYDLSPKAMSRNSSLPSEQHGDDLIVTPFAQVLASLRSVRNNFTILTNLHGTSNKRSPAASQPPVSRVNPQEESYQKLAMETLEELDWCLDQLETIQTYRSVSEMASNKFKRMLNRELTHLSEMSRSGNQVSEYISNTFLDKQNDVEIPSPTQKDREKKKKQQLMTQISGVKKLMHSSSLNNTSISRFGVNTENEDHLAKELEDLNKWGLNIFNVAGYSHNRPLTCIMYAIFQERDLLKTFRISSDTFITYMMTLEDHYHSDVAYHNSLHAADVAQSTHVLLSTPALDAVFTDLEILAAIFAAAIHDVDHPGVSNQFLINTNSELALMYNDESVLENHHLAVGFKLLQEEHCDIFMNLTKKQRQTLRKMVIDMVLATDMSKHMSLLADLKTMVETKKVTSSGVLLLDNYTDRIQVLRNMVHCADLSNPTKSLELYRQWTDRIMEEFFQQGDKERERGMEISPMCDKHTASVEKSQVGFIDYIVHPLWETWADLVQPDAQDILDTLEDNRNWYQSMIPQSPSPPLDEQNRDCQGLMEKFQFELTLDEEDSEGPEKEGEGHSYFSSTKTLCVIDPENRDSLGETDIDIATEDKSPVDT

CCNc1ncc2nc(-c3ccc(Cl)cc3)c(=O)n(C[C@H]3CCCO3)c2n1
-29.6%: max response [8, 20]
-16%: max response [8, 19]
active: Potency [3] 0.794 µM
inactive: Potency [1] > 11.4 µM | activity change, negative = inhibition [2] 25.5% | activity change, negative = inhibition [4] 4.01% | Potency [5] > 46 µM | outcome [6] | Potency [7] | activity change, negative = inhibition [8] -12.7% | Potency [9] | Potency [10] | Potency [11] | Potency [12] | Potency [13]

CN(C)Cc1ccccc1-c1nc(NCc2cccs2)c2ccccc2n1
inactive: Potency [1] > 11.4 µM | activity change, negative = inhibition [2] 25.7% | activity change, negative = inhibition [4] -24.9% | activity, negative = inhibition [14] 15.6% | Potency [5] > 46 µM | outcome [6] | Potency [15] | activity change, negative = inhibition [8] -0.128% | Potency [9] | Potency [10] | Potency [11] | Potency [12] | Potency [13]
active: Potency [3] 1 µM
15.9%: max response [8, 20]
16.9%: max response [8, 19]

Cc1ccccc1-c1cc(N(C)C)ncn1
26.4%: max response [8, 20]
20.2%: max response [8, 19]
inactive: Potency [1] > 11.4 µM | activity change, negative = inhibition [2] -2.87% | activity change, negative = inhibition [4] -0.723% | activity, negative = inhibition [14] 7.1% | Potency [5] > 46 µM | outcome [6] | Potency [7] | Potency [16] | activity change, negative = inhibition [8] 6.31% | Potency [9] | Potency [10] | Potency [11] | Potency [12] | Potency [13]
active: Potency [3] 2 µM | Potency [15] 15.8 µM

CN1CCN(c2ncc3nc(-c4cc(F)cc(F)c4)c(=O)n(C4CC4)c3n2)CC1
12.3%: max response [8, 19]
inactive: Potency [1] > 11.4 µM | activity change, negative = inhibition [2] -8.53% | activity change, negative = inhibition [4] -23.1% | Potency [17] > 9.22 µM | Potency [5] > 46 µM | outcome [6] | Potency [7] | Potency [15] | activity change, negative = inhibition [8] 1.65% | Potency [9] | Potency [10] | Potency [11] | Potency [12] | Potency [13]
active: Potency [3] 15.8 µM
12.5%: max response [8, 20]

COc1ccccc1CCn1c(=O)c(-c2cccc(F)c2)nc2cncnc21
active: Potency [3] 1.58 µM | Potency [16] 3.16 µM
inactive: Potency [1] > 11.4 µM | activity change, negative = inhibition [2] -14.2% | activity change, negative = inhibition [4] -17.1% | activity, negative = inhibition [14] 3.83% | Potency [17] > 9.22 µM | Potency [5] > 46 µM | outcome [6] | Potency [15] | activation [18] -1.08% | activity change, negative = inhibition [8] 6.88% | Potency [9] | Potency [10] | Potency [11] | Potency [12] | Potency [13]
19.8%: max response [8, 20]
18.2%: max response [8, 19]
